Laboratory results: PubChem BioAssay (NCATS)
Records with an inconclusive call do not appear. Active and inactive are the calls of the source. Unless noted, calls come from the whole dose curve; as a rule, active = well fitted curve in either direction with a large enough effect (not every such curve was filed as active); inconclusive = small, poorly fitted or top-dose-only effect, or another doubt; inactive = flat fitted curve, though single readings scatter.

What was measured:
[1] = AP1 Signaling Pathway (AID 357); conditions: ME-180 AP-1-bla reporter, EGF-induced, beta-lactamase ratio, 5 h; at 17.2 µM (top of the series) unless noted; note: % is set by controls: 0 for no effect and ±100 for the full control effect
How it was run: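 Modulation of EGF-driven AP-1 transcription was assessed with a beta-lactamase reporter in ME-180 cells. Compound and EC50 EGF were co-incubated 5 hours at 37 °C before 2.5-hour CCF4 loading at room temperature and dual-emission reading.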

[2] = NFAT Signaling Pathway (AID 444); conditions: Jurkat NFAT-bla M1, carbachol, beta-lactamase ratio, 5 h; at 17.2 µM (top of the series) unless noted;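 note: carbachol stimulus at about its EC50 of 1 µM final; % is set by controls: 0 for no effect and ±100 for the full control effect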
How it was run: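 Jurkat cells carrying an NFAT-driven β-lactamase reporter and co-transfected muscarinic M1 receptor were treated with compound plus carbachol (1 uM final, an EC50 level) for 5 h at 37 °C. CCF4 loading followed for 1 h at RT; 460/530 nm ratio gave %activity.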

[3] = Stat Signaling Pathway (AID 446); conditions: ME-180 SIE beta-lactamase reporter, IL-6 stimulated, 5 h; at 17.2 µM (top of the series) unless noted;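 note: ME-180 cervical cancer cells given 40 pM IL-6 alongside compound; SIE-controlled beta-lactamase reporter measured as 460/530 nm FRET emission ratio; % is set by controls: 0 for no effect and ±100 for the full control effect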
How it was run: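 IL-6/STAT signaling read in ME-180 cells via an SIE beta-lactamase reporter. Stimulus was 40 pM IL-6 (its AC50) for 5 hrs, so both activation and inhibition register.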

[4] = molecular target: Glucocorticoid receptor (Homo sapiens) (UniProt P04150); assay: GR-GFP Redistribution (AID 450;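 active = compounds whose dose series gives a full or clear partial fitted curve of increased nuclear translocation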; note: potency is the fitted concentration of half-maximal effect)
[5] = molecular target: Cytochrome P450 1A2 (Homo sapiens) (UniProt P05177); assay: p450-cyp1a2 (AID 410; calls by dose curve; note: potency is the fitted concentration of half-maximal effect;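 for activity change, negative = inhibition: -100% = full effect of reference inhibitor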)
How it was run: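 Luminescent readout of luciferin formed from Luciferin-ME by human CYP1A2; data normalized against complete inhibition by 57 uM furafylline. Enzyme 20nM, substrate 100uM at Km, 100mM KPO4 buffer, 60 min reaction at room temperature.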

[6] = molecular target: Glucocorticoid receptor (Homo sapiens) (UniProt P04150); assay: GR-EFC Redistribution (AID 451; calls by dose curve; note: potency is the fitted concentration of half-maximal effect); conditions: CHO-K1 GR-EFC translocation, beta-gal luminescence, 2 h
How it was run: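 CHO-K1 cells stably expressing nuclear-localized β-gal enzyme acceptor and GR fused C-terminally to the enzyme donor fragment; ligand-driven nuclear translocation restores β-gal by complementation. Compounds titrated up to 46 uM final, 2 h at 37 °C; luminescence read.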

[7] = molecular target: Mitogen-activated protein kinase 10 (Mus musculus) (UniProt Q61831); assay: JNK3 AlphaScreen Assay (AID 530);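 note: kinase came from lysate of stimulated human HepG2 cells; signal reports phosphorylation of biotinylated GST-cJun 1-79 at Ser73 with 10 µM ATP; % is set by controls: 0 for no effect and ±100 for the full control effect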
How it was run: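 Inhibitors reduce antibody binding to phosphorylated biotin-cJun, lowering AlphaScreen luminescence. Lysates from HepG2 cells pre-activated by IL-1beta plus TNF-alpha supplied JNK3; compounds were titrated.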

[8] = molecular target: 3',5'-cyclic-AMP phosphodiesterase 4B (Homo sapiens) (UniProt Q07343); assay: qHTS Assay for Inhibitors of PDE-IV (AID 607; active = well fitted activation curve with a large enough effect in the main read-out, with a control signal flat, not every such curve was filed as active; note: % of control where 0% means no effect)
How it was run: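 Live HEK293 cells with a modified cyclic nucleotide-gated (CNG) channel report intracellular cAMP via membrane-potential dye fluorescence (ex 535/em 590 nm). Endogenous PDE-IV was targeted. Compounds were tested at up to 22.9 uM final; RO 20-1724 100 uM served as control.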

[9] = qHTS Assay for Identification of Small Molecule Agonists for Hypoxia Response Element Signaling Pathway (AID 914; active = well fitted activation curve with a large enough effect in the signal ratio, with a control signal flat, not every such curve was filed as active; the % refers to the signal ratio; note: % of control where 0% means no effect); conditions: ME-180 (cervical carcinoma) HRE-bla reporter, beta-lactamase ratio, CoCl2, 17 h; activation: stronger effect = higher value
How it was run: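 qHTS titration; ME-180 HRE-bla cells; EC50 CoCl2 co-treatment, 17 h at 37 degrees Celsius; CCF4 dye, ex 405nm, em 460nm and 530nm; %Activity from ratio; AC50.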

[10] = molecular target: Cytochrome P450 3A4 (Homo sapiens) (UniProt P08684); assay: qHTS Assay for Activators of Cytochrome P450 3A4 (AID 885; active = well fitted curve in the direction sought with a large enough effect; an effect the other way counts as inactive or inconclusive; note: nearly all actives have a fitted effect of over 65% in size; note: potency is the fitted concentration of half-maximal effect)
How it was run: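 Quantitative HTS format: compounds preincubated with 20nM human CYP3A4 and Luciferin-PPXE substrate at KM, reaction started by NADPH regeneration, stopped after 60 min, luciferase luminescence read 20 min later.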

[11] = molecular target: Guanine nucleotide-binding protein G(i) subunit alpha-1 (Homo sapiens) (UniProt P63096); assay: qHTS Assay for Inhibitors of RGS12 GoLoco Motif Activity (Green Fluorophore) (AID 879; active = well fitted curve in the direction sought with a large enough effect; an effect the other way counts as inactive or inconclusive;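 note: 0% = labeled peptide with Gαi1 and full inhibition = labeled peptide alone without protein; negative values mean loss of peptide binding seen as reduced polarization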)
How it was run: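 Fluorescence polarization assay: 50 nM Gαi1 with 10 nM FITC-labeled RGS12 GoLoco peptide in 10 mM Tris pH 7.5, 150 mM NaCl, 0.1 mM GDP, 0.05% NP40, 10 min at room temperature with compound.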

[12] = molecular target: Cytochrome P450 3A4 (Homo sapiens) (UniProt P08684); assay: qHTS Assay for Inhibitors and Substrates of Cytochrome P450 3A4 (AID 884; active = well fitted curve in the direction sought with a large enough effect; an effect the other way counts as inactive or inconclusive; note: % is set by controls: 0 for no effect and ±100 for the full control effect; nearly all actives have a fitted effect of over 50% in size)
How it was run: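 20 nM human CYP3A4 with 25 uM Luciferin-PPXE (at KM) in 200 mM KPO4, preincubated 10 min with compound; NADPH regeneration started a 60 min RT reaction. Luciferin detected by luminescence, normalized to 57 uM ketoconazole as full inhibition.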

[13] = molecular target: Pyruvate kinase (Leishmania mexicana) (UniProt Q27686); assay: qHTS Validation Assay for Inhibitors of Leishmania Mexicana Pyruvate Kinase (AID 945; active = well fitted curve in the direction sought with a large enough effect; an effect the other way counts as inactive or inconclusive;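 note: 0% = DMSO only neutral control wells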)
How it was run: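 Read-out: luminescence from PKLight stop/detection reagent, data normalized to DMSO. Reaction: 0.2 nM E451W LmPYK, 0.5 mM PEP, 0.1 mM ADP, pH 7.2, 1 h room temperature.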

[14] = molecular target: Pyruvate kinase PKM (Homo sapiens) (UniProt P14618); assay: qHTS Assay for Activators of Human Muscle Pyruvate Kinase (AID 954; active = well fitted curve in the direction sought with a large enough effect, not every such curve was filed as active;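 note: 0% = uninhibited enzyme and -100% = no enzyme or full thiadiazolimine inhibition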)
How it was run: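 Enzyme was run at intermediate activity so both inhibitors and activators could be detected. ATP formed from ADP and PEP by 0.1 nM human PKM2 during a 1 h room-temperature incubation was quantified by coupled luciferase luminescence.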

[15] = molecular target: Alpha-galactosidase A (Homo sapiens) (UniProt P06280); assay: Counterscreen for Glucocerebrosidase Inhibitors: qHTS Assay for Human alpha-Galactosidase at pH 4.5 (AID 992; active = well fitted curve in the direction sought with a large enough effect; an effect the other way counts as inactive or inconclusive; note: 0% is about no effect)
How it was run: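 Read-out is 4-methylumbelliferone fluorescence (365 nm excitation, 440 nm emission) after a pH 10 NaOH/glycine stop. Reactions held 2 nM enzyme and 80 uM substrate at pH 4.5 for 20 min at room temperature.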

[16] = qHTS Assay for Identification of Small Molecule Antagonists for NFkB Signaling Pathway (AID 895; active = well fitted inhibition curve with a large enough effect in the signal ratio, with a control signal flat, not every such curve was filed as active; the % refers to the signal ratio; note: % is set by controls: 0 for no effect and ±100 for the full control effect)
How it was run: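 NFkB-bla ME-180 cervical carcinoma cells with beta-lactamase reporter under NFkB response element; compounds added, then TNF alpha at 10 pM final (EC50), 5 h at 37 C. LiveBLAzer substrate 2 h, room temperature; emission 460/530 nm at 405 nm excitation.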

[17] = molecular target: Muscarinic acetylcholine receptor M1 (Rattus norvegicus) (UniProt P08482); assay: qHTS Assay for Antagonists of Acetylcholine Muscarinic M1 Receptor: Kinetic Measurement of Intracellular Calcium Response (AID 943; active = well fitted curve in the direction sought with a large enough effect; an effect the other way counts as inactive or inconclusive; note: potency is the fitted concentration of half-maximal effect; nearly all actives have a fitted effect of over 75% in size)
How it was run: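 Rat M1-CHO cells, 2000/well, overnight → Fluo-4 no-wash dye with probenecid, 1 h 37C → compound 10 min, room temp → basal read 6 s → carbachol EC80 (100 nM) → 4 min kinetic read; peak/basal.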

[18] = molecular target: Muscarinic acetylcholine receptor M1 (Rattus norvegicus) (UniProt P08482); assay: qHTS Assay for Antagonists of Acetylcholine Muscarinic M1 Receptor: Measurement of IP-One Response (AID 944; active = well fitted curve in the direction sought with a large enough effect; an effect the other way counts as inactive or inconclusive; note: potency is the fitted concentration of half-maximal effect; nearly all actives have a fitted effect of over 75% in size)
How it was run: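 M1-CHO (rat), 2000 cells/well, overnight recovery; cpd 10 min; carbachol EC80 (200 nM), 30 min, HEPES buffer + 50 mM LiCl pH 7.4; IP-One HTRF, Ex 337, Em 620/665 nm.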

[19] = molecular target: alpha-glucosidase (Oryza sativa, rice) (UniProt Q653V4); assay: Counterscreen for Glucocerebrosidase Inhibitors: qHTS Assay for Rice alpha-Glucosidase at pH 5.0 (AID 997; active = well fitted curve in the direction sought with a large enough effect; an effect the other way counts as inactive or inconclusive;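 note: 0% = full activity with enzyme and -100% = basal without enzyme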)
How it was run: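 Rice alpha-glucosidase (4 nM final) with 400 uM 4-methylumbelliferyl-alpha-D-glucopyranoside in citrate buffer pH 5.0, 20 min at room temperature, stopped at pH 10; fluorescence 365/440 nm, compounds 0.7 nM–77 uM, AC50 from Hill fits.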

3',5'-cyclic-AMP phosphodiesterase 4B (Homo sapiens), sequence (Q07343 whole entry, looked up): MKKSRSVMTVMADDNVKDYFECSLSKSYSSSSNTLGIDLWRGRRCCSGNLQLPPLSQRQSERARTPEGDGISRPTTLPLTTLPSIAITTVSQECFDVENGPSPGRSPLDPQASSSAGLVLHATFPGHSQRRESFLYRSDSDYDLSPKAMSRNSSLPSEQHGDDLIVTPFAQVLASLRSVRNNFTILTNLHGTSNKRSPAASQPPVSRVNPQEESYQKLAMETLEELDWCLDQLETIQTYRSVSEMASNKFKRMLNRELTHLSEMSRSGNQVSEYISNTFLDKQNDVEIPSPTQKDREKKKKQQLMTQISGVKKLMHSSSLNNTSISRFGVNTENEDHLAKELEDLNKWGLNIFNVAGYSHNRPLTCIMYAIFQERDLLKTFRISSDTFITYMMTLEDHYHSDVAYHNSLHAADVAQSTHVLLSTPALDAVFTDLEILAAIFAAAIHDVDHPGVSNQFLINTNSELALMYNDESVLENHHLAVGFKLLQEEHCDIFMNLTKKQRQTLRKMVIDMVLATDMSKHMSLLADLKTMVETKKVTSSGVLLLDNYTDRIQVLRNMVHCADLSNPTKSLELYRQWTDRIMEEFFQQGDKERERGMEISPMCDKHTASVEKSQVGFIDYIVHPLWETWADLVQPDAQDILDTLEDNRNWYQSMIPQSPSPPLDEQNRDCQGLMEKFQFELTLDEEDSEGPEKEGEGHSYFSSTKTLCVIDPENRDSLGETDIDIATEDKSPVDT
Pyruvate kinase (Leishmania mexicana), sequence (Q27686 2-499 E452W): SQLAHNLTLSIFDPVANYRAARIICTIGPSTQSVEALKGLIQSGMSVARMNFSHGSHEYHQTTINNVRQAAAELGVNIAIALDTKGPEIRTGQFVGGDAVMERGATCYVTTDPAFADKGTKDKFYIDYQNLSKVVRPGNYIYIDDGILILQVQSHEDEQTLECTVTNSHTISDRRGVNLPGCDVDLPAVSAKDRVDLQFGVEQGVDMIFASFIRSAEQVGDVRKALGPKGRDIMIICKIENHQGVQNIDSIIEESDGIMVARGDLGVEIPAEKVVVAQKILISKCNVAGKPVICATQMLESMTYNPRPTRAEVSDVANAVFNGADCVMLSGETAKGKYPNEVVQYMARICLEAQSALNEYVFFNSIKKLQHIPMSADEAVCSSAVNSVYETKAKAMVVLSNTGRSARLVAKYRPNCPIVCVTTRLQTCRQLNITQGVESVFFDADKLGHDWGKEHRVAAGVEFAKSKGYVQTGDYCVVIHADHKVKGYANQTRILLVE
Muscarinic acetylcholine receptor M1 (Rattus norvegicus), sequence (P08482 whole entry, looked up): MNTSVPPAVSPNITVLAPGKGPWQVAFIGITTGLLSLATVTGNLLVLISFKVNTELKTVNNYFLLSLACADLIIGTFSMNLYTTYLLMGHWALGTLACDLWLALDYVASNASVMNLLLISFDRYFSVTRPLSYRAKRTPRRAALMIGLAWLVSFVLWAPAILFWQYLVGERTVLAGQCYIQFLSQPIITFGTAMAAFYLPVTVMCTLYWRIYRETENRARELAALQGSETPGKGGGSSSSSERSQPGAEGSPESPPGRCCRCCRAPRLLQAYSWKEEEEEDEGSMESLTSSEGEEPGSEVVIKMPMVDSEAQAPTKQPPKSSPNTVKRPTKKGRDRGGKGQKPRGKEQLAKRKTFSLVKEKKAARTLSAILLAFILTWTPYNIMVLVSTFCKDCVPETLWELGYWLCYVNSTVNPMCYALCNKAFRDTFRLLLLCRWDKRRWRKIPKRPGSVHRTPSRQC
Guanine nucleotide-binding protein G(i) subunit alpha-1 (Homo sapiens), sequence (P63096 whole entry, looked up): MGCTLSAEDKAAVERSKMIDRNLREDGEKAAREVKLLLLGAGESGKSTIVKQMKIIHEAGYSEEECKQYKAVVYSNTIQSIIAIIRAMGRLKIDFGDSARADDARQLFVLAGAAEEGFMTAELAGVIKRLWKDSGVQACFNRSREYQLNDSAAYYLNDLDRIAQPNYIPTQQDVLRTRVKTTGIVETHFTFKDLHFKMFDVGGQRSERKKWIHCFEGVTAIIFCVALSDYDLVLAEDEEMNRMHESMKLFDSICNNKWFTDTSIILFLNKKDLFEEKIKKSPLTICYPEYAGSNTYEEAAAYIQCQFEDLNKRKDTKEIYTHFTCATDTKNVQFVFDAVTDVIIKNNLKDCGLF
Cytochrome P450 3A4 (Homo sapiens), sequence (P08684 whole entry, looked up): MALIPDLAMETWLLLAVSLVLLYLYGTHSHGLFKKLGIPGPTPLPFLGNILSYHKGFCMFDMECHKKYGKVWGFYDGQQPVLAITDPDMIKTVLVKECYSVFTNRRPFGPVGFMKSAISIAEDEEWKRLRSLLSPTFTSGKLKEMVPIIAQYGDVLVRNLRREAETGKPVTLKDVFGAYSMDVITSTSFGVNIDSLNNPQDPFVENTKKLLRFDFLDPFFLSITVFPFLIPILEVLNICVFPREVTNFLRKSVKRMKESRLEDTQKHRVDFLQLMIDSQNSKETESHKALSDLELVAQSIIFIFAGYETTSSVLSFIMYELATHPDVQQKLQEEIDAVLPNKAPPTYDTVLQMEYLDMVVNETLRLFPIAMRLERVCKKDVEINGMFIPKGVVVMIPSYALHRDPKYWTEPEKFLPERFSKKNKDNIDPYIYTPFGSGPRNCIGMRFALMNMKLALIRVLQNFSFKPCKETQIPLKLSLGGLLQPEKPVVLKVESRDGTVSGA
Pyruvate kinase PKM (Homo sapiens), sequence (P14618 whole entry, looked up): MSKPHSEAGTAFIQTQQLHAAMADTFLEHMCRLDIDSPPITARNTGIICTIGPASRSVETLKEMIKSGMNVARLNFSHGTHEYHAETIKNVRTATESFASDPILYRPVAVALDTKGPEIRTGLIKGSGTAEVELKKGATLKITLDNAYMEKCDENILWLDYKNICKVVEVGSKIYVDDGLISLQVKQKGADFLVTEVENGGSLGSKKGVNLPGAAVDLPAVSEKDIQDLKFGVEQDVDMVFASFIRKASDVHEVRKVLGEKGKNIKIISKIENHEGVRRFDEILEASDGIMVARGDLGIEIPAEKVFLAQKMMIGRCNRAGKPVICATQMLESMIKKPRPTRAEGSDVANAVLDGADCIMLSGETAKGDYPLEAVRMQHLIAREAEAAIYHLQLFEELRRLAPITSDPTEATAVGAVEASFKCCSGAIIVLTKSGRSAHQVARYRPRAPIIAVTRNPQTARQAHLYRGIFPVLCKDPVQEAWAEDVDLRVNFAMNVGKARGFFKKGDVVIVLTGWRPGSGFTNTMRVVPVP
Cytochrome P450 1A2 (Homo sapiens), sequence (P05177 whole entry, looked up): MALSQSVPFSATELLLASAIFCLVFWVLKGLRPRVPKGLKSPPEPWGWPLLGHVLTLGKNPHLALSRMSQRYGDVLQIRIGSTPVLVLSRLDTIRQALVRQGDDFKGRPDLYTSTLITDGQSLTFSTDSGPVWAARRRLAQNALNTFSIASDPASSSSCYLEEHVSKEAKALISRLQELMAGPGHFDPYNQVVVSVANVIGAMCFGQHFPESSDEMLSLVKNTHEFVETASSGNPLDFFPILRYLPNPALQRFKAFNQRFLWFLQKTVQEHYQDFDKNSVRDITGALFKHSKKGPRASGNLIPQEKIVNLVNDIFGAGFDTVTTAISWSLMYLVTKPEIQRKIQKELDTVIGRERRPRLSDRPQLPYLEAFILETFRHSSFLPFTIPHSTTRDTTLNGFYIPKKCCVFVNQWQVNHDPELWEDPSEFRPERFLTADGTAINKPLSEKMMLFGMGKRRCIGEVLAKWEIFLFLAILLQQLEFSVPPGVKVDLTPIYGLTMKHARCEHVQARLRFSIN
Alpha-galactosidase A (Homo sapiens), sequence (P06280 whole entry, looked up): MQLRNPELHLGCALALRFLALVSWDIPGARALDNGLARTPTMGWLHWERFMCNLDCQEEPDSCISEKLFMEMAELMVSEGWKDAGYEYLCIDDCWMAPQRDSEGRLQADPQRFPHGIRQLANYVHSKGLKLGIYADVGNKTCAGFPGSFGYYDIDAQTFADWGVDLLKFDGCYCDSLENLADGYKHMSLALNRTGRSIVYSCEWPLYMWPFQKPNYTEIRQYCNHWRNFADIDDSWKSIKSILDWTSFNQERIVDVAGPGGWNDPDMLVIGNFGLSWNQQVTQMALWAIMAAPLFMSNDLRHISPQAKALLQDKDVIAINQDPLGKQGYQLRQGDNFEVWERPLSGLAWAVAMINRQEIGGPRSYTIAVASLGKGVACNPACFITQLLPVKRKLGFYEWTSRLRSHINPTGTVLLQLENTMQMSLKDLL
Glucocorticoid receptor (Homo sapiens), sequence (P04150 whole entry, looked up, the tested form may be a part): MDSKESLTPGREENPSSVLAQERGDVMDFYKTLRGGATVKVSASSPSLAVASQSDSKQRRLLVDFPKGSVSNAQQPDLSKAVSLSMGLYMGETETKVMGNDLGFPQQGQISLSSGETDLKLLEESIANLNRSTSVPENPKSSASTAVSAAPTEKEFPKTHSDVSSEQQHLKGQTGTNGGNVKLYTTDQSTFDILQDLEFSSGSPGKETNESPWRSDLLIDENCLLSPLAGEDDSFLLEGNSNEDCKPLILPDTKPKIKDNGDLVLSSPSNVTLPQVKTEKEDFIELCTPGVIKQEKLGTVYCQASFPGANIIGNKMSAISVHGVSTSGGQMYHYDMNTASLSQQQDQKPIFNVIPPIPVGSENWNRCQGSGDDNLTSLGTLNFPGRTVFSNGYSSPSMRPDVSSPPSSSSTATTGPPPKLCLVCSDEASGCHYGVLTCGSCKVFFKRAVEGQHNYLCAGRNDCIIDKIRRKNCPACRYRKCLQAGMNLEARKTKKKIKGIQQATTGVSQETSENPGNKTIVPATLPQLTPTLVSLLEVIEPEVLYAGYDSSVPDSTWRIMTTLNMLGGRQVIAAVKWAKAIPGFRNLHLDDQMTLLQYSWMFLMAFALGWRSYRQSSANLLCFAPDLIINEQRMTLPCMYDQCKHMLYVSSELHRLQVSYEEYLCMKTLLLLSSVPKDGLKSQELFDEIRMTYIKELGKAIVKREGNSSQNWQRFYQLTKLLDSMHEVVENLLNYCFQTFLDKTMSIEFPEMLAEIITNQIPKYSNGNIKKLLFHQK

CCN(CC)CCCN1C(=O)C(=O)/C(=C(/O)c2ccc(OC)cc2)C1c1ccco1 (configuration not stated)
inactive: activity change, negative = inhibition [1] 9.88% | activity change, negative = inhibition [2] -12.1% | activity, negative = inhibition [3] 10.8% | Potency [4] > 20.6 µM

COc1ccc2c(c1)CN([C@H](C)[C@@H]1CC[C@@H]3[C@H]4CC[C@H]5C[C@@H](O)CC[C@@]5(C)[C@H]4CC[C@]31C)CO2
inactive: activity change, negative = inhibition [1] 23.1% [at 7.69 µM] | activity change, negative = inhibition [5] -18% [at 2.29 µM] | activity, negative = inhibition [3] -2.48% [at 7.69 µM] | Potency [4] > 46 µM | Potency [6] > 9.22 µM | activity change, negative = inhibition [7] -1.53% [at 11.4 µM] | Potency [8] | activation [9] 15.9%

CC(=O)Nc1ccc(NCC(O)COc2ccccc2)cc1 (configuration not stated)
inactive: activity change, negative = inhibition [1] -3% | activity change, negative = inhibition [2] -5.41% | activity, negative = inhibition [3] 3.96% | Potency [4] > 20.6 µM

COCCNc1nc(-c2ccc(N(C)C)cc2)nc2ccccc12
inactive: activity change, negative = inhibition [1] 26.5% [at 7.69 µM] | activity, negative = inhibition [3] 4.49% [at 7.69 µM] | Potency [4] > 46 µM | Potency [6] > 46 µM | Potency [7] | Potency [8] | Potency [10]
active: Potency [5] 0.631 µM

COc1cc2nc(N3CC=[N+](C(=O)c4ccco4)CC3)nc(N)c2cc1OC
inactive: activity change, negative = inhibition [1] -19.6% [at 38 µM] | Potency [4] > 46 µM | Potency [6] > 46 µM | Potency [7] | Potency [8] | outcome [11] | Potency [12] | Potency [13] | outcome [14] | outcome [15]
active: Potency [5] 12.6 µM

Nc1nonc1OCCc1ccccc1
inactive: activity change, negative = inhibition [1] 2.66% | activity change, negative = inhibition [2] 3.18% | activity, negative = inhibition [3] -6.28%

O[Si@](CCCN1CCCCC1)(c1ccc(F)cc1)C1CCCCC1
inactive: activity change, negative = inhibition [1] 11.3% [at 38 µM] | Potency [5] | activity, negative = inhibition [3] 1.42% [at 38 µM] | Potency [4] > 46 µM | Potency [6] > 46 µM | Potency [7] | Potency [8] | outcome [11] | Potency [16] | Potency [13] | outcome [14] | outcome [15] | outcome [19]
active: Potency [17] 0.178 µM | Potency [18] 1.41 µM

CCCN(CCc1ccccc1)[C@H]1CCc2c(O)cccc2C1
inactive: activity change, negative = inhibition [1] 9.86% [at 38 µM] | activity, negative = inhibition [3] -8.8% [at 38 µM] | Potency [4] > 46 µM | Potency [6] > 46 µM | Potency [7] | outcome [11] | Potency [12] | Potency [13] | outcome [14] | outcome [15]
active: Potency [5] 12.6 µM | Potency [10] 12.6 µM | Potency [17] 0.501 µM | Potency [18] 2.82 µM

N#CC1=C(N)OC2=C(C(=O)CCC2)C1CCc1ccccc1 (configuration not stated)
inactive: activity change, negative = inhibition [1] -2.2% | activity change, negative = inhibition [2] -13.6% | activity, negative = inhibition [3] 8.87% | Potency [4] > 20.6 µM

C=CCNc1nc(N2CCOCC2)c(C#N)c2c1CN(C)CC2
inactive: activity change, negative = inhibition [1] 4.63% | activity change, negative = inhibition [2] -4.25% | activity, negative = inhibition [3] 2.07% | Potency [4] > 20.6 µM

CCN(CC)CCN1C(=O)C(=O)/C(=C(/O)c2ccc(F)cc2)C1c1cccnc1 (configuration not stated)
inactive: activity change, negative = inhibition [1] 12.6% | activity change, negative = inhibition [2] 3.02% | activity, negative = inhibition [3] -0.766% | Potency [4] > 20.6 µM

COc1ccc(C(=O)N2CCC(N3CCN(c4ccccc4)CC3)CC2)cc1OC
inactive: activity change, negative = inhibition [1] 11.1% | activity change, negative = inhibition [2] 20.4% | activity, negative = inhibition [3] -1.54% | Potency [4] > 20.6 µM

CCC(=O)O[C@@H]1CC(=O)O[C@H](C)CC=CC=C[C@@H](O)[C@H](C)C[C@H](CC=O)[C@H](O[C@H]2O[C@H](C)[C@@H](O[C@H]3C[C@@](C)(O)[C@@H](OC(=O)CC)[C@H](C)O3)[C@H](N(C)C)[C@H]2O)[C@H]1OC
inactive: activity change, negative = inhibition [1] 1.11% | activity change, negative = inhibition [2] 8.88% | activity, negative = inhibition [3] -1.1% | Potency [4] > 20.6 µM

O=C(CN1C(=O)c2ccccc2C1=O)NCc1ccncc1
inactive: activity change, negative = inhibition [1] -3.15% | activity change, negative = inhibition [2] -0.713% | activity, negative = inhibition [3] 5.8% | Potency [4] > 20.6 µM

CCN(CC)CCN1C(=O)C(=O)/C(=C(/O)c2ccc(OC)cc2)C1c1ccco1 (configuration not stated)
inactive: activity change, negative = inhibition [1] -1.18% | activity change, negative = inhibition [2] -15.2% | activity, negative = inhibition [3] 3.92% | Potency [4] > 20.6 µM

O=C1C=C(NCCNc2c(F)c(F)c(CO)c(F)c2F)CCC1
inactive: activity change, negative = inhibition [1] -0.699% | activity change, negative = inhibition [2] -5.54% | activity, negative = inhibition [3] 2.13% | Potency [4] > 20.6 µM

COc1ccc(/C(O)=C2\C(=O)C(=O)N(CCN(C)C)C2c2cccc(OC)c2OC)cc1 (configuration not stated)
inactive: activity change, negative = inhibition [1] 10.8% | activity change, negative = inhibition [2] -5.32% | activity, negative = inhibition [3] 11.6% | Potency [4] > 20.6 µM

Nc1ccc2cn[nH]c2c1
inactive: activity change, negative = inhibition [1] 4.71% | activity change, negative = inhibition [2] 2.08% | activity, negative = inhibition [3] 6.7% | Potency [4] > 20.6 µM
